# Test results: publication PMC11062922 (Nature Chemical Biology, 2023)
# Where two headings read alike, the source gives them in different places.
# How the values were obtained:
# [1] = tested on: TNIK; conditions: read-out: apparent Kd, n = 1
# [2] = tested on: ULK3; conditions: read-out: apparent Kd, n = 1
# [3] = compound concentrations:100 nM and 1000 nM (sheet 'Lestaurtinib' of Supplementary Table 1),run:Lestaurtinib_02896_R2,Plate:MR030
# [4] = compound concentrations:100 nM and 1000 nM (sheet 'Lestaurtinib' of Supplementary Table 1),run:Lestaurtinib_02896_R3,Plate:MR030
# [5] = compound concentrations:100 nM and 1000 nM (sheet 'Lestaurtinib' of Supplementary Table 1),run:Lestaurtinib_03252_R1,Plate:MR032
# [6] = compound concentrations:100 nM and 1000 nM (sheet 'Lestaurtinib' of Supplementary Table 1),run:Lestaurtinib_03260_R1,Plate:MR033
substance,measurement,setting,value
Lestaurtinib,potency estimated from few doses,"[1]; compound concentrations:100 nM and 1000 nM (sheet 'Lestaurtinib' of Supplementary Table 1),run:Lestaurtinib_02795_R2,Plate:MR022",154 nM
same,potency estimated from few doses,"[1]; compound concentrations:100 nM and 1000 nM (sheet 'Lestaurtinib' of Supplementary Table 1),run:Lestaurtinib_02795_R3,Plate:MR022",504 nM
same,potency estimated from few doses,"[1]; compound concentrations:100 nM and 1000 nM (sheet 'Lestaurtinib' of Supplementary Table 1),run:Lestaurtinib_02802_R1,Plate:MR029",121 nM
same,potency estimated from few doses,"[1]; compound concentrations:100 nM and 1000 nM (sheet 'Lestaurtinib' of Supplementary Table 1),run:Lestaurtinib_02802_R2,Plate:MR029",141 nM
same,potency estimated from few doses,"[1]; compound concentrations:100 nM and 1000 nM (sheet 'Lestaurtinib' of Supplementary Table 1),run:Lestaurtinib_02896_R1,Plate:MR030",444 nM
same,potency estimated from few doses,[1]; [3],356 nM
same,potency estimated from few doses,[1]; [4],484 nM
same,potency estimated from few doses,"[1]; compound concentrations:100 nM and 1000 nM (sheet 'Lestaurtinib' of Supplementary Table 1),run:Lestaurtinib_03172_R2,Plate:MR031",157 nM
same,potency estimated from few doses,"[1]; compound concentrations:100 nM and 1000 nM (sheet 'Lestaurtinib' of Supplementary Table 1),run:Lestaurtinib_03172_R3,Plate:MR031",561 nM
same,potency estimated from few doses,[1]; [5],143 nM
same,potency estimated from few doses,[1]; [6],428 nM
same,potency estimated from few doses,"[1]; compound concentrations:100 nM and 1000 nM (sheet 'Lestaurtinib' of Supplementary Table 1),run:Lestaurtinib_03260_R2,Plate:MR033",808 nM
same,potency estimated from few doses,"[1]; compound concentrations:100 nM and 1000 nM (sheet 'Lestaurtinib' of Supplementary Table 1),run:Lestaurtinib_03260_R3,Plate:MR033",717 nM
same,potency estimated from few doses,"[2]; compound concentrations:100 nM and 1000 nM (sheet 'Lestaurtinib' of Supplementary Table 1),run:Lestaurtinib_02339_R1,Plate:MR001",270 nM
same,potency estimated from few doses,"[2]; compound concentrations:100 nM and 1000 nM (sheet 'Lestaurtinib' of Supplementary Table 1),run:Lestaurtinib_02339_R3,Plate:MR001",265 nM
same,potency estimated from few doses,"[2]; compound concentrations:100 nM and 1000 nM (sheet 'Lestaurtinib' of Supplementary Table 1),run:Lestaurtinib_02364_R1,Plate:MR002",301 nM
same,potency estimated from few doses,"[2]; compound concentrations:100 nM and 1000 nM (sheet 'Lestaurtinib' of Supplementary Table 1),run:Lestaurtinib_02364_R2,Plate:MR002",295 nM
same,potency estimated from few doses,"[2]; compound concentrations:100 nM and 1000 nM (sheet 'Lestaurtinib' of Supplementary Table 1),run:Lestaurtinib_02367_R1,Plate:MR003",146 nM
same,potency estimated from few doses,"[2]; compound concentrations:100 nM and 1000 nM (sheet 'Lestaurtinib' of Supplementary Table 1),run:Lestaurtinib_02367_R2,Plate:MR003",218 nM
same,potency estimated from few doses,"[2]; compound concentrations:100 nM and 1000 nM (sheet 'Lestaurtinib' of Supplementary Table 1),run:Lestaurtinib_02367_R3,Plate:MR003",228 nM
same,potency estimated from few doses,"[2]; compound concentrations:100 nM and 1000 nM (sheet 'Lestaurtinib' of Supplementary Table 1),run:Lestaurtinib_02381_R1,Plate:MR004",154 nM
same,potency estimated from few doses,"[2]; compound concentrations:100 nM and 1000 nM (sheet 'Lestaurtinib' of Supplementary Table 1),run:Lestaurtinib_02407_R1,Plate:MR005",137 nM
same,potency estimated from few doses,"[2]; compound concentrations:100 nM and 1000 nM (sheet 'Lestaurtinib' of Supplementary Table 1),run:Lestaurtinib_02422_R1,Plate:MR006",113 nM
same,potency estimated from few doses,"[2]; compound concentrations:100 nM and 1000 nM (sheet 'Lestaurtinib' of Supplementary Table 1),run:Lestaurtinib_02422_R2,Plate:MR006",60.5 nM
same,potency estimated from few doses,"[2]; compound concentrations:100 nM and 1000 nM (sheet 'Lestaurtinib' of Supplementary Table 1),run:Lestaurtinib_02422_R3,Plate:MR006",134 nM
same,potency estimated from few doses,"[2]; compound concentrations:100 nM and 1000 nM (sheet 'Lestaurtinib' of Supplementary Table 1),run:Lestaurtinib_02437_R1,Plate:MR007",239 nM
same,potency estimated from few doses,"[2]; compound concentrations:100 nM and 1000 nM (sheet 'Lestaurtinib' of Supplementary Table 1),run:Lestaurtinib_02437_R2,Plate:MR007",253 nM
same,potency estimated from few doses,"[2]; compound concentrations:100 nM and 1000 nM (sheet 'Lestaurtinib' of Supplementary Table 1),run:Lestaurtinib_02437_R3,Plate:MR007",22.5 nM
same,potency estimated from few doses,"[2]; compound concentrations:100 nM and 1000 nM (sheet 'Lestaurtinib' of Supplementary Table 1),run:Lestaurtinib_02438_R2,Plate:MR008",236 nM
same,potency estimated from few doses,"[2]; compound concentrations:100 nM and 1000 nM (sheet 'Lestaurtinib' of Supplementary Table 1),run:Lestaurtinib_02438_R3,Plate:MR008",286 nM
same,potency estimated from few doses,"[2]; compound concentrations:100 nM and 1000 nM (sheet 'Lestaurtinib' of Supplementary Table 1),run:Lestaurtinib_02443_R1,Plate:MR009",231 nM
same,potency estimated from few doses,"[2]; compound concentrations:100 nM and 1000 nM (sheet 'Lestaurtinib' of Supplementary Table 1),run:Lestaurtinib_02443_R2,Plate:MR009",239 nM
same,potency estimated from few doses,"[2]; compound concentrations:100 nM and 1000 nM (sheet 'Lestaurtinib' of Supplementary Table 1),run:Lestaurtinib_02443_R3,Plate:MR009",196 nM
same,potency estimated from few doses,"[2]; compound concentrations:100 nM and 1000 nM (sheet 'Lestaurtinib' of Supplementary Table 1),run:Lestaurtinib_02473_R1,Plate:MR010",232 nM
same,potency estimated from few doses,"[2]; compound concentrations:100 nM and 1000 nM (sheet 'Lestaurtinib' of Supplementary Table 1),run:Lestaurtinib_02473_R2,Plate:MR010",253 nM
same,potency estimated from few doses,"[2]; compound concentrations:100 nM and 1000 nM (sheet 'Lestaurtinib' of Supplementary Table 1),run:Lestaurtinib_02482_R1,Plate:MR011",240 nM
same,potency estimated from few doses,"[2]; compound concentrations:100 nM and 1000 nM (sheet 'Lestaurtinib' of Supplementary Table 1),run:Lestaurtinib_02482_R2,Plate:MR011",244 nM
same,potency estimated from few doses,"[2]; compound concentrations:100 nM and 1000 nM (sheet 'Lestaurtinib' of Supplementary Table 1),run:Lestaurtinib_02482_R3,Plate:MR011",219 nM
same,potency estimated from few doses,"[2]; compound concentrations:100 nM and 1000 nM (sheet 'Lestaurtinib' of Supplementary Table 1),run:Lestaurtinib_02487_R1,Plate:MR012",144 nM
same,potency estimated from few doses,"[2]; compound concentrations:100 nM and 1000 nM (sheet 'Lestaurtinib' of Supplementary Table 1),run:Lestaurtinib_02487_R2,Plate:MR012",219 nM
same,potency estimated from few doses,"[2]; compound concentrations:100 nM and 1000 nM (sheet 'Lestaurtinib' of Supplementary Table 1),run:Lestaurtinib_02487_R3,Plate:MR012",250 nM
same,potency estimated from few doses,"[2]; compound concentrations:100 nM and 1000 nM (sheet 'Lestaurtinib' of Supplementary Table 1),run:Lestaurtinib_02496_R1,Plate:MR013",131 nM
same,potency estimated from few doses,"[2]; compound concentrations:100 nM and 1000 nM (sheet 'Lestaurtinib' of Supplementary Table 1),run:Lestaurtinib_02496_R2,Plate:MR013",165 nM
same,potency estimated from few doses,"[2]; compound concentrations:100 nM and 1000 nM (sheet 'Lestaurtinib' of Supplementary Table 1),run:Lestaurtinib_02496_R3,Plate:MR013",254 nM
same,potency estimated from few doses,"[2]; compound concentrations:100 nM and 1000 nM (sheet 'Lestaurtinib' of Supplementary Table 1),run:Lestaurtinib_02566_R1,Plate:MR014",153 nM
same,potency estimated from few doses,"[2]; compound concentrations:100 nM and 1000 nM (sheet 'Lestaurtinib' of Supplementary Table 1),run:Lestaurtinib_02566_R3,Plate:MR014",242 nM
same,potency estimated from few doses,"[2]; compound concentrations:100 nM and 1000 nM (sheet 'Lestaurtinib' of Supplementary Table 1),run:Lestaurtinib_02572_R3,Plate:MR015",329 nM
same,potency estimated from few doses,"[2]; compound concentrations:100 nM and 1000 nM (sheet 'Lestaurtinib' of Supplementary Table 1),run:Lestaurtinib_02577_R2,Plate:MR016",271 nM
same,potency estimated from few doses,"[2]; compound concentrations:100 nM and 1000 nM (sheet 'Lestaurtinib' of Supplementary Table 1),run:Lestaurtinib_02577_R3,Plate:MR016",224 nM
same,potency estimated from few doses,"[2]; compound concentrations:100 nM and 1000 nM (sheet 'Lestaurtinib' of Supplementary Table 1),run:Lestaurtinib_02584_R1,Plate:MR017",232 nM
same,potency estimated from few doses,"[2]; compound concentrations:100 nM and 1000 nM (sheet 'Lestaurtinib' of Supplementary Table 1),run:Lestaurtinib_02584_R2,Plate:MR017",261 nM
same,potency estimated from few doses,"[2]; compound concentrations:100 nM and 1000 nM (sheet 'Lestaurtinib' of Supplementary Table 1),run:Lestaurtinib_02584_R3,Plate:MR017",254 nM
same,potency estimated from few doses,"[2]; compound concentrations:100 nM and 1000 nM (sheet 'Lestaurtinib' of Supplementary Table 1),run:Lestaurtinib_02601_R1,Plate:MR018",290 nM
same,potency estimated from few doses,"[2]; compound concentrations:100 nM and 1000 nM (sheet 'Lestaurtinib' of Supplementary Table 1),run:Lestaurtinib_02601_R2,Plate:MR018",271 nM
same,potency estimated from few doses,"[2]; compound concentrations:100 nM and 1000 nM (sheet 'Lestaurtinib' of Supplementary Table 1),run:Lestaurtinib_02601_R3,Plate:MR018",297 nM
same,potency estimated from few doses,"[2]; compound concentrations:100 nM and 1000 nM (sheet 'Lestaurtinib' of Supplementary Table 1),run:Lestaurtinib_02624_R2,Plate:MR020",258 nM
same,potency estimated from few doses,"[2]; compound concentrations:100 nM and 1000 nM (sheet 'Lestaurtinib' of Supplementary Table 1),run:Lestaurtinib_02624_R3,Plate:MR020",269 nM
same,potency estimated from few doses,"[2]; compound concentrations:100 nM and 1000 nM (sheet 'Lestaurtinib' of Supplementary Table 1),run:Lestaurtinib_02724_R1,Plate:MR021",243 nM
same,potency estimated from few doses,"[2]; compound concentrations:100 nM and 1000 nM (sheet 'Lestaurtinib' of Supplementary Table 1),run:Lestaurtinib_02724_R2,Plate:MR021",220 nM
same,potency estimated from few doses,"[2]; compound concentrations:100 nM and 1000 nM (sheet 'Lestaurtinib' of Supplementary Table 1),run:Lestaurtinib_02741_R1,Plate:MR023",268 nM
same,potency estimated from few doses,"[2]; compound concentrations:100 nM and 1000 nM (sheet 'Lestaurtinib' of Supplementary Table 1),run:Lestaurtinib_02748_R1,Plate:MR024",144 nM
same,potency estimated from few doses,"[2]; compound concentrations:100 nM and 1000 nM (sheet 'Lestaurtinib' of Supplementary Table 1),run:Lestaurtinib_02748_R2,Plate:MR024",132 nM
same,potency estimated from few doses,"[2]; compound concentrations:100 nM and 1000 nM (sheet 'Lestaurtinib' of Supplementary Table 1),run:Lestaurtinib_02752_R1,Plate:MR025",260 nM
same,potency estimated from few doses,"[2]; compound concentrations:100 nM and 1000 nM (sheet 'Lestaurtinib' of Supplementary Table 1),run:Lestaurtinib_02765_R1,Plate:MR026",320 nM
same,potency estimated from few doses,"[2]; compound concentrations:100 nM and 1000 nM (sheet 'Lestaurtinib' of Supplementary Table 1),run:Lestaurtinib_02765_R3,Plate:MR026",304 nM
same,potency estimated from few doses,"[2]; compound concentrations:100 nM and 1000 nM (sheet 'Lestaurtinib' of Supplementary Table 1),run:Lestaurtinib_02768_R1,Plate:MR028",240 nM
same,potency estimated from few doses,"[2]; compound concentrations:100 nM and 1000 nM (sheet 'Lestaurtinib' of Supplementary Table 1),run:Lestaurtinib_02768_R3,Plate:MR028",206 nM
same,potency estimated from few doses,"[2]; compound concentrations:100 nM and 1000 nM (sheet 'Lestaurtinib' of Supplementary Table 1),run:Lestaurtinib_02802_R3,Plate:MR029",237 nM
same,potency estimated from few doses,[2]; [3],236 nM
same,potency estimated from few doses,[2]; [4],158 nM
same,potency estimated from few doses,"[2]; compound concentrations:100 nM and 1000 nM (sheet 'Lestaurtinib' of Supplementary Table 1),run:Lestaurtinib_03172_R1,Plate:MR031",259 nM
same,potency estimated from few doses,[2]; [5],261 nM
same,potency estimated from few doses,[2]; [6],314 nM
